Growth data for 16 molecules are collected here from PubChem BioAssay (NCI).

The panel holds about 83,000 compounds, 20% with a hit somewhere; the sample as a whole holds those more often.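 Method: cells in 96-well plates; compound added at one concentration; 48 h incubation; percent growth measured; values under 10 scored active.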 A number with no mark means an inactive call. Calls of active or inactive are those of the source.

Test systems include T-47D breast; BT-549 breast; MDA-MB-435 melanoma; SW-620 colon; MCF7 breast; HCT-116 colon; HCC-2998 colon; KM12 colon.
What all share (assay): NCI-60 one-dose screen, 48 h (100 = growth as untreated, 0 = no growth, -100 = all killed)
What all share (details): 10 µM unless noted

In the case of `C=C1CCC2C3(C)COC(C)(C)OC3CCC2(C)C1C/C=C1/C(=O)OCC1OC(C)=O` (stereo not drawn), the growth is 27.7% with T-47D breast; 52.9% in the assay with BT-549 breast; 27.1% in the assay with MDA-MB-435 melanoma; -38.8% (active) with SW-620 colon; 16.5% in the assay on MCF7 breast; -21.1% (active) in the assay with HCT-116 colon. Also, the growth in the assay with HCC-2998 colon was 100%; in the assay on KM12 colon, 10.1%.
For the molecule `Cc1[nH]n(-c2ccccc2)c2nc3nncc3c(-c3ccc(Cl)cc3)c12`, the growth in the assay with T-47D breast is 93.6%; in the assay on BT-549 breast, 111%; with MDA-MB-435 melanoma, 98.1%; in the assay on SW-620 colon, 93.3%; with MCF7 breast, 93.9%; in the assay with HCT-116 colon it was 93.9%. Further, the values for the growth in the assay on HCC-2998 colon and in the assay on KM12 colon were 109% and 97%, respectively.
As for `O=C(/C=C/c1cccc(Br)c1)c1ccccc1`, the growth in the assay with T-47D breast is 52%; with BT-549 breast, 76.6%; with MDA-MB-435 melanoma, 80.9%; in the assay with SW-620 colon it was 69.9%; in the assay on MCF7 breast, 12.6%; in the assay with HCT-116 colon it was 47.1%. In addition, the values for the growth with HCC-2998 colon and in the assay with KM12 colon were 96.4% and 70.9%, respectively.
On to `CN1CCCCC1CCN1c2ccccc2Sc2ccc(Cl)cc21` (stereo not drawn), for which the growth is 71.1% in the assay on T-47D breast; 73.8% with BT-549 breast; 27% in the assay with MDA-MB-435 melanoma; 73.4% in the assay on SW-620 colon; 21.6% with MCF7 breast; 30.6% in the assay with HCT-116 colon. In addition, the growth in the assay on HCC-2998 colon was 61.1%; with KM12 colon, 60%.
As for `COc1nc2c(cc1S(=O)(=O)c1ccccc1)CCc1c-2cnn1Cc1ccccc1`, the growth is 16.3% in the assay on T-47D breast; 62.8% in the assay on BT-549 breast; 58.9% in the assay on MDA-MB-435 melanoma; 74.1% in the assay on SW-620 colon; 15.4% in the assay with MCF7 breast; 32.5% with HCT-116 colon. For the same molecule, the figures for the growth in the assay with HCC-2998 colon and in the assay with KM12 colon were 60.5% and 27.7%, respectively.
Take `CC1=C(C)C(=O)OC([C@](C)(O)[C@]2(O)CC[C@@]3(O)[C@@H]4C[C@H]5O[C@]56CC=CC(=O)[C@]6(C)[C@H]4CC[C@]23COC(=O)c2ccc(C)o2)C1` (stereo partly drawn): the growth with T-47D breast is -57.1% (active); in the assay on BT-549 breast, -49.3% (active); in the assay with MDA-MB-435 melanoma, -76.9% (active); in the assay on SW-620 colon, -55.6% (active); in the assay with MCF7 breast, -66.2% (active); with HCT-116 colon, -43.5% (active). Besides, the results for the growth in the assay with HCC-2998 colon and in the assay on KM12 colon were -73.7% (active) and -69% (active), respectively.
Turning to `COc1ccc(S(=O)(=O)NCCCNc2cc(-c3c(-c4cccc(OC)c4)nc4sccn34)ccn2)cc1`, the growth in the assay with T-47D breast is 2.13% (active); in the assay on BT-549 breast, 45.1%; in the assay with MDA-MB-435 melanoma, 44.4%; in the assay on SW-620 colon, 63.7%; with MCF7 breast, 34.5%; with HCT-116 colon, 47.3%. Further, the growth in the assay with HCC-2998 colon is 70.7%; in the assay with KM12 colon, 39.6%.
Turning to `CNc1cc2nc3cc(NC)c(C)cc3cc2cc1C`, the growth was 7.86% (active) in the assay on T-47D breast; 20.6% in the assay on BT-549 breast; 41.7% with MDA-MB-435 melanoma; 8.75% (active) in the assay on SW-620 colon; 3.03% (active) with MCF7 breast; 5.54% (active) in the assay on HCT-116 colon. Moreover, the values for the growth in the assay on HCC-2998 colon and in the assay on KM12 colon were 18.7% and -40.7% (active), respectively.
Turning to `CN1CCN(Cc2ccc(NC(=O)c3cncc(C#Cc4c(N)ncc5ccc(C#N)cc45)c3)cc2C(F)(F)F)CC1`, the growth in the assay on T-47D breast was 65%; with BT-549 breast, 92.3%; with MDA-MB-435 melanoma, -93.8% (active); with SW-620 colon, -69.2% (active); with MCF7 breast, -69.7% (active); in the assay with HCT-116 colon, -22% (active). The results for the growth in the assay with HCC-2998 colon and with KM12 colon were 78.5% and -41.8% (active), respectively.
In the case of `Oc1cc(O)c2c(=S)cc(-c3ccc(Cl)cc3)oc2c1`, the growth in the assay on T-47D breast is 0.614% (active); in the assay with BT-549 breast, 38.4%; in the assay on MDA-MB-435 melanoma it was 25.9%; with SW-620 colon, 41.5%; in the assay with MCF7 breast it was 6.22% (active); in the assay with HCT-116 colon, 17.6%. Besides, the growth was 57.7% with HCC-2998 colon and 38.7% with KM12 colon.
On to `OC(c1cccc(C(F)(F)F)c1)c1cnccc1NC1CCCCCC1` (stereo not drawn), for which the growth is -3.18% (active) in the assay on T-47D breast; 71.4% in the assay on BT-549 breast; 32.6% with MDA-MB-435 melanoma; 3.19% (active) in the assay on SW-620 colon; -6.03% (active) in the assay with MCF7 breast; 14.4% in the assay with HCT-116 colon. For the same molecule, the growth in the assay with HCC-2998 colon was -70.1% (active); in the assay with KM12 colon it was 3.96% (active).
Take `CC(C)[C@H]1COC(=O)N1[C@@H]1C(=O)N([C@@H](CCC(=O)N2CCN(C3CCCC3)CC2)C(=O)N[C@@H]2CCCc3ccccc32)[C@@H]1/C=C/c1cccc(Br)c1`: the growth in the assay with T-47D breast is 39.9%; in the assay on BT-549 breast, 27.6%; in the assay on MDA-MB-435 melanoma, 30.2%; in the assay with SW-620 colon, 45.2%; with MCF7 breast, 23%; with HCT-116 colon, 14.3%. The results for the growth in the assay with HCC-2998 colon and in the assay on KM12 colon were 30.8% and 35.6%, respectively.
As for `COc1cnc2c(c1)C(=O)c1c-2n(CCCN2CCN(C)CC2)c(=O)c2cc([N+](=O)[O-])ccc12`, the growth with T-47D breast was -57.2% (active); in the assay on BT-549 breast it was -54.6% (active); with MDA-MB-435 melanoma, -93.8% (active); in the assay with SW-620 colon it was -73% (active); in the assay with MCF7 breast, -40.1% (active); in the assay with HCT-116 colon, -83.8% (active). For the same molecule, the growth was 95.1% in the assay with HCC-2998 colon and -29% (active) in the assay with KM12 colon.
In the case of `O=C1NC(=O)C(CC(=O)n2c(-c3ccccc3)nc3ccccc32)C(=O)N1`, the growth was 93.5% with T-47D breast; 101% with BT-549 breast; 106% with MDA-MB-435 melanoma; 104% in the assay with SW-620 colon; 92.4% with MCF7 breast; 104% in the assay on HCT-116 colon. The growth with HCC-2998 colon was 113%; with KM12 colon, 101%.
Consider `CN1CCN(Cc2ccc(NC(=O)c3[nH]ncc3Nc3ncnc4[nH]ccc34)cc2)CC1`, for which the growth was 21.7% in the assay with T-47D breast; -76.2% (active) in the assay on BT-549 breast; 8.18% (active) in the assay with MDA-MB-435 melanoma; 5.63% (active) in the assay with SW-620 colon; 9.25% (active) with MCF7 breast; 2.81% (active) in the assay with HCT-116 colon. In addition, the growth in the assay with HCC-2998 colon is -14.2% (active); in the assay on KM12 colon, 3.42% (active).
As for `O=C1Nc2ccccc2/C1=C/C(=N/c1nnc(-c2ccc(Cl)cc2)s1)c1ccccc1`, the growth with T-47D breast is 65.9%; with BT-549 breast, 31.9%; in the assay on MDA-MB-435 melanoma it was 41.7%; in the assay with SW-620 colon, -52.6% (active); with MCF7 breast, 28.5%; in the assay with HCT-116 colon, -58.5% (active). Also, the growth in the assay with HCC-2998 colon was 99.8%; with KM12 colon, 66.4%.
